Activity calls are given as the source filed them.

We go through eight compounds from PubChem BioAssay.

A short description of assay [1]: E. coli DRC41 culture turbidity changes, primary screen, E. coli filamentation inducer project, strain DRC41, OD650, 48 h (AID 1152).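 Also: E. coli MC1000 strain DRC41 lacking acrAB efflux pump and sulA.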 The conditions noted are these: E. coli DRC41 (acrAB sulA), higher = more signal, called active from +8 up or from −8 down.
Assay [2] can be described thus: small-molecule binders of probe aLefty1, primary screen, biochemical, small-molecule microarray, 635/667 nm fluorescence (AID 1153).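 Also: score merges spot fluorescence with signal-to-noise ratio from the scanned slide images.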 Particulars: higher = more signal.
Assay [3] can be described thus: PSAC antagonists in infected red cells, primary screen, cell-based, P. falciparum Indochina, OD700, 1 h (AID 1154). The conditions noted are these: P. falciparum Indochina infected RBC osmotic lysis, higher = more signal, called active from +8 up or from −8 down.
A short description of assay [4]: PSAC antagonists in infected red cells, primary screen, cell-based, P. falciparum Indochina, OD700, 2 h (AID 1155).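 Also: lysis reports solute entry through the parasite surface anion channel PSAC; channel blockers reduce lysis of infected cells.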 The conditions noted are these: P. falciparum Indochina infected erythrocytes, osmotic lysis OD700; higher = more signal, called active from +8 up or from −8 down.
The nature of assay [5]: osmotic lysis modulators in infected erythrocytes, primary screen, PSAC antagonist project, cell-based, P. falciparum Indochina, OD700, 3 h (AID 1156). Particulars: higher = more signal, called active from +8 up or from −8 down.
The nature of assay [6]: PSAC antagonists in infected red cells, primary screen, cell-based, P. falciparum Indochina, OD700, 18 h (AID 1157). Particulars: P. falciparum Indochina infected erythrocytes, osmotic lysis OD700, 18 h; higher = more signal, called active from +8 up or from −8 down.
Assay [7] in a line: modulators of S6 phosphorylation in cells, primary screen, cell-based, A549, cytoblot, luminescence, serum-stimulated (AID 1158).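 Also: serum-stimulated A549 lung adenocarcinoma cells; signal is phosphorylated S6 detected by cytoblot immunostaining with HRP secondary.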 Particulars: A549 phospho-S6 cytoblot, 5 h, higher = more signal.
For assay [8], the target named is NADPH oxidase 2 (Homo sapiens) (UniProt P04839). In words: NOX2-dependent H2O2 signal modulators, primary screen, NOX inhibitor project, cell-based, HEK293-NOX2, PMA-stimulated, Amplex Red fluorescence (AID 1159). Also: test concentration not given here. The conditions noted are these: 45 min, higher = more signal, called active from +8 up or from −8 down.
NADPH oxidase 2 (Homo sapiens), sequence (P04839 whole entry, looked up): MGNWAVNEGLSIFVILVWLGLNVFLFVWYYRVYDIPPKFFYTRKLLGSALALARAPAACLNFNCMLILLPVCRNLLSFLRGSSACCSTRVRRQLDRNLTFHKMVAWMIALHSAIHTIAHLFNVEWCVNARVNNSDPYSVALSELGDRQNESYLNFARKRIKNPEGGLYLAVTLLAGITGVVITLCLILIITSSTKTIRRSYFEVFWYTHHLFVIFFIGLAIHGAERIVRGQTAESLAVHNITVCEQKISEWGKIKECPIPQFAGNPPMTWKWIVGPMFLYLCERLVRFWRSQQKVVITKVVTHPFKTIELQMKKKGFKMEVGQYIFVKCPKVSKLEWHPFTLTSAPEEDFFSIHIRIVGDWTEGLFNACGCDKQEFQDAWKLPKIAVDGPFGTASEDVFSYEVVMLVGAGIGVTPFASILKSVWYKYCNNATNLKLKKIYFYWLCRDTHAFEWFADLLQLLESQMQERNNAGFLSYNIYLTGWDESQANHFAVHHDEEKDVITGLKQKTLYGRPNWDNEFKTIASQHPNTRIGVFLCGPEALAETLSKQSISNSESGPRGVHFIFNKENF
In assay [9] the target is NADPH oxidase 4 (Homo sapiens) (UniProt Q9NPH5). Kind of assay: NOX4-dependent H2O2 signal modulators, primary screen, NOX inhibitor project, cell-based, HEK293-NOX4, tetracycline-induced, Amplex Red fluorescence (AID 1160). The conditions noted are these: 45 min, higher = more signal, called active from +8 up or from −8 down.
NADPH oxidase 4 (Homo sapiens), sequence (Q9NPH5 whole entry, looked up): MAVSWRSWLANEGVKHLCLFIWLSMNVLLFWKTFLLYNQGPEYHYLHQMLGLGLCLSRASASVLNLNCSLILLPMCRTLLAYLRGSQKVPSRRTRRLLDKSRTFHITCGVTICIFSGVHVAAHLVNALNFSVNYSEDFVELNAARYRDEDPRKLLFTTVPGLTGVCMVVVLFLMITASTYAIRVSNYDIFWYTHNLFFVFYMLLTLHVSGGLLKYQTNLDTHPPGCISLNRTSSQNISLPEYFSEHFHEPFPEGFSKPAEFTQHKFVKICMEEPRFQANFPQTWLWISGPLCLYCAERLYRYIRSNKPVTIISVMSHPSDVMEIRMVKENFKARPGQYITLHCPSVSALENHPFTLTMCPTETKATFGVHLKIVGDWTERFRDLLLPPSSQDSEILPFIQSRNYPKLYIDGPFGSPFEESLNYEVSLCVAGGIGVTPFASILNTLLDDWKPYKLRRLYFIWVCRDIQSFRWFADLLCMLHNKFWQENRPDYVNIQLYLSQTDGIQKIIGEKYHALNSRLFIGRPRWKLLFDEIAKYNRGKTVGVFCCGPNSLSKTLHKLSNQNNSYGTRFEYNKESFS
In assay [10] the target is NADPH oxidase 5 (Homo sapiens) (UniProt Q96PH1). Kind of assay: NOX5-dependent H2O2 signal modulators, primary screen, NOX inhibitor project, cell-based, HEK293-NOX5, Amplex Red fluorescence (AID 1161). The conditions noted are these: HEK293-NOX5, ionomycin, 45 min, higher = more signal.
NADPH oxidase 5 (Homo sapiens), sequence (Q96PH1 whole entry, looked up): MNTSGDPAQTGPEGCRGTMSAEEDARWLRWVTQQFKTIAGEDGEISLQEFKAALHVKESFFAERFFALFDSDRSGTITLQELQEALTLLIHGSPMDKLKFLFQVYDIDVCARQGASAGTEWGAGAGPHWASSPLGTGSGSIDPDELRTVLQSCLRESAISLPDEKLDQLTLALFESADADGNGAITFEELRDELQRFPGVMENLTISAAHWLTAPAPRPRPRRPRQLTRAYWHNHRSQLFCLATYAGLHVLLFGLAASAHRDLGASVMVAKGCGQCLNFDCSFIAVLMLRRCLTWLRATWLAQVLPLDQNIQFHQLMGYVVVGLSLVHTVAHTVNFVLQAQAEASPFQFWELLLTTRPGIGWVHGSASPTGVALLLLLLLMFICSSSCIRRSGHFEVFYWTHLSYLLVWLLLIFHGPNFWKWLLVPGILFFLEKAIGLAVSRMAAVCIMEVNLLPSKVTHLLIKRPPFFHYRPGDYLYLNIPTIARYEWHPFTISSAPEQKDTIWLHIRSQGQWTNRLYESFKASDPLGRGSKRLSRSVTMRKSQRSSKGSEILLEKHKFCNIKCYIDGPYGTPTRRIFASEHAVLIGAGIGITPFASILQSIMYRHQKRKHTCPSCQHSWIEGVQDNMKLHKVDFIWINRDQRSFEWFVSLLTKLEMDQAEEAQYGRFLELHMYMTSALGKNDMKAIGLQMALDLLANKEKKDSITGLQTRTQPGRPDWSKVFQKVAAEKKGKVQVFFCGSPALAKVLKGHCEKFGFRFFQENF
The nature of assay [11]: A549 cell viability effects, profiling panel, calcein-AM fluorescence, 48 h, basal (AID 1162). Also: test concentration not given here. The conditions noted are these: higher = more signal.
A short description of assay [12]: adipocyte viability effects, profiling panel, cell-based, 3T3-L1 adipocytes, calcein-AM fluorescence, 48 h, basal (AID 1163). Also: test concentration not given here. Particulars: 3T3-L1 adipocytes viability, higher = more signal.
A short description of assay [13]: HepG2 cell viability effects, profiling panel, calcein-AM fluorescence, 48 h, basal (AID 1164). Also: test concentration not given here. The conditions noted are these: higher = more signal.
Assay [14] in a line: MM1S cell viability effects, profiling panel, calcein-AM fluorescence, 48 h, basal (AID 1165).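 Also: viability of MM1S multiple myeloma cells under basal unstimulated conditions; test concentration not given here.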 The conditions noted are these: higher = more signal.
Assay [15] in a line: basal RPMI8226 viability, no added stimulus, profiling panel, cell-based, calcein-AM fluorescence, 48 h, PK04 Diversity Set (AID 1166).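 Also: cells grown under basal conditions without added stimulus; test concentration not given here.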 Particulars: RPMI8226 myeloma viability, higher = more signal.
The nature of assay [16]: basal HepG2 mitochondrial membrane potential changes, profiling panel, cell-based, JC-1 fluorescence, 24 h, 100 nL compound (AID 1167). Also: test concentration not given here. The conditions noted are these: higher = more signal.
A short description of assay [17]: basal 3T3-L1 adipocyte mitochondrial potential changes, profiling panel, cell-based, JC-1 fluorescence, 3T3-L1 adipocytes, 24 h, 100 nL compound (AID 1168). Also: test concentration not given here. The conditions noted are these: JC-1 mitochondrial fluorescence, higher = more signal, called active from +8 up or from −8 down.
The nature of assay [18]: basal RPMI8226 mitochondrial membrane potential changes, profiling panel, cell-based, JC-1 fluorescence, 24 h, 100 nL compound (AID 1169). Also: test concentration not given here. Particulars: RPMI8226 myeloma, JC-1 mitochondrial potential fluorescence, higher = more signal.
Assay [19] can be described thus: basal MM1S mitochondrial membrane potential changes, profiling panel, cell-based, JC-1 fluorescence, 24 h, 100 nL compound (AID 1170). Also: test concentration not given here. Particulars: higher = more signal.
Assay [20] can be described thus: A549 lung cancer cell viability effects, profiling panel, resazurin fluorescence, 24 h, PK04 Diversity Set (AID 1171). Also: test concentration not given here. Particulars: higher = more signal, called active from +8 up or from −8 down.

For `CCOC(=O)C1=CC[C@@H](c2ccc(N(CC)CC)cc2)N(S(=O)(=O)c2ccc(C)cc2)[C@H]1c1ccc([N+](=O)[O-])cc1`, the z-score is -1.24 (inactive) in assay [1]; 1.66 (inactive) in assay [3]; 0.86 (inactive) in [4]; 0.723 (inactive) in assay [5]; 0.779 (inactive) in [6]; -0.779 in assay [7]. The z-score in [8] is 0.599 (inactive); in [9], -1.37 (inactive); in assay [10] it was -0.131; in assay [11], -0.112; in assay [12] it was -1.19; in [13] it was 0.203. Further, the z-score is -0.0595 in [14]; -0.173 in assay [15]; 4.25 in assay [16]; -0.114 (inactive) in assay [17]; -0.673 in assay [18]; -0.609 in assay [19]. In assay [20], the z-score was 0.325 (inactive). For the same compound, the composite z-score in [2] came to 0.437.
For the compound `COc1ccc([Si](C)(C)[C@@H]2[C@@H](CCO)O[C@]3(C(=O)N(Cc4ccccc4)c4ccc(N5CCCCC5=O)cc43)[C@H]2C)cc1`, the z-score in assay [1] was 2.13 (inactive); in [3] it was 3.59 (inactive); in [4], 1.19 (inactive); in [5], -0.121 (inactive); in [6], 0.231 (inactive); in assay [7] it was 0.863. Further, the z-score in [8] is -0.421 (inactive); in [9], -0.278 (inactive); in assay [10], 1.37; in assay [11], -0.887; in [12], 2.07; in [13], -1.02. Further, the z-score was -1.58 in assay [14]; -4.08 in assay [15]; 0.311 in assay [16]; -0.258 (inactive) in assay [17]; -0.776 in [18]; -0.786 in [19]. For the same compound, the z-score in [20] is -1.88 (inactive). For the same compound, the composite z-score in assay [2] turned out to be 0.0984.
`C[C@@H]1ON(c2ccccc2)[C@H](c2ccccc2)[C@H]1C(=O)N1C(=O)OC[C@H]1Cc1ccccc1`: the z-score in assay [1] was 0.848 (inactive); in [3], 1.66 (inactive); in [4] it was 0.282 (inactive); in assay [5], -0.13 (inactive); in assay [6] it was 0.379 (inactive); in assay [7] it was 0.389. The z-score was 0.0547 (inactive) in [8]; -0.104 (inactive) in assay [9]; -1.37 in assay [10]; -0.245 in assay [11]; 0.701 in assay [12]; -0.0596 in assay [13]. In addition, the z-score in assay [14] is -1.4; in assay [15] it was -0.0681; in assay [16] it was 1.38; in [17] it was 0.00493 (inactive); in assay [18], -0.137; in assay [19] it was -0.645. Further, the z-score in assay [20] was 1.38 (inactive). The composite z-score in assay [2] was -0.294.
Turning to `CCOC(=O)C[C@H]1[C@H](OC(=O)Cc2ccc3c(c2)OCO3)[C@@H](NC(=O)c2ccccc2)c2cc(OCCCO)ccc2N1C(=O)c1ccccc1`, the z-score was 1.7 (inactive) in [1]; 1.05 (inactive) in [3]; 0.396 (inactive) in assay [4]; -0.707 (inactive) in assay [5]; -0.281 (inactive) in assay [6]; 0.149 in assay [7]. Further, the z-score in assay [8] was 0.366 (inactive); in [9], 0.759 (inactive); in [10], 0.322; in [11] it was -0.11; in assay [12] it was 0.232; in [13] it was 1.52. The z-score in [14] is -0.266; in assay [15], 0.503; in assay [16], 0.614; in assay [17], 0.746 (inactive); in [18], 0.684; in assay [19], -0.96. Further, the z-score in assay [20] is 0.323 (inactive). Also, in assay [2], the composite z-score is -0.103.
With `O=C1NC(=O)C2C1C=CC(C(O)c1ccc(-c3ccccc3)s1)N2Nc1ccccn1` (stereo not given), the z-score in assay [1] is -0.513 (inactive); in assay [3], 2.41 (inactive); in assay [4], 1.14 (inactive); in [5], 0.216 (inactive); in assay [6], 1.02 (inactive); in assay [7] it was -0.697. In addition, the z-score in assay [8] is -1.09 (inactive); in [9], -2.3 (inactive); in [10], -1.44; in assay [11] it was -0.275; in assay [12], -0.456; in [13], -0.538. For the same compound, the z-score in assay [14] is -0.0747; in [15] it was -0.642; in assay [16], -1.85; in assay [17] it was -0.544 (inactive); in [18], -0.115; in assay [19], -0.371. Further, the z-score in assay [20] was -0.842 (inactive). In assay [2], this compound came in with a composite z-score of 0.114.
With `COc1ccc(C(=O)Nc2ccc(CN3C(=O)[C@@]4(O[C@@H](CC(=O)N5Cc6ccccc6C[C@H]5CO)[C@H]([Si](C)(C)c5ccc(OC)cc5)[C@H]4C)c4ccccc43)cc2)cc1`, the z-score in [1] was 0.0225 (inactive); in [3] it was 4.72 (inactive); in [4], 1.4 (inactive); in assay [5], 0.655 (inactive); in assay [6], 0.868 (inactive); in assay [7] it was 0.0933. Further, the z-score in [8] was 0.105 (inactive); in [9], 0.417 (inactive); in assay [10], -0.886; in assay [11] it was -0.0018; in assay [12], 0.844; in assay [13], -0.856. In addition, the z-score in [14] is -1.84; in assay [15], -0.881; in [16], 0.489; in assay [17], 0.749 (inactive); in assay [18], -0.957; in [19] it was -1.05. For the same compound, in assay [20], the z-score is 0.143 (inactive). The compound also came in with a composite z-score in assay [2] of 0.176.
Consider `C=CCC(OC(C)=O)[C@@H]1[C@@H](N(Cc2ccc(-c3cccc(C(F)(F)F)c3)o2)C(=O)c2cccc3ccccc23)c2cc(OCCCO)ccc2N1C(=O)c1ccc(-c2ccccc2)cc1` (stereo not given in full), for which the z-score in [1] was -0.985 (inactive); in assay [3], 0.531 (inactive); in assay [4] it was 0.431 (inactive); in [5] it was 2.33 (inactive); in assay [6] it was 0.485 (inactive); in [7], -0.326. The z-score in assay [8] is -0.959 (inactive); in [9] it was -1.45 (inactive); in [10] it was -1.08; in assay [11], 0.558; in [12] it was 0.865; in assay [13], -0.382. Also, the z-score in assay [14] is -1.04; in [15], -1.23; in [16], 2.41; in assay [17] it was -2.44 (inactive); in assay [18] it was 0.00531; in assay [19], 0.988. Besides, the z-score in [20] was -0.93 (inactive). This compound also came in with a composite z-score in assay [2] of -0.012.
Turning to `CCN(CC)c1ccc(N2CC=CC34O[C@@H]5/C=C\CCCOC(=O)C5[C@H]3C(=O)N(CCCCCO)[C@@H]4C2=O)cc1` (stereo not given in full), the z-score in assay [1] was -1.06 (inactive); in assay [3], 1.03 (inactive); in [4], 0.0039 (inactive); in assay [5] it was -0.656 (inactive); in assay [6], -0.28 (inactive); in assay [7], -0.486. The z-score was 0.516 (inactive) in assay [8]; -0.21 (inactive) in assay [9]; 1.41 in assay [10]; 0.147 in assay [11]; 0.184 in assay [12]; 0.481 in [13]. The z-score in assay [14] was -0.459; in assay [15] it was -0.711; in assay [16], -0.589; in [17] it was -0.267 (inactive); in assay [18] it was 0.0223; in assay [19], 0.515. Besides, the z-score in assay [20] is 0.0257 (inactive). In assay [2], this compound had a composite z-score of -0.0479.
